Assay results from the supplement of paper PMC11732987, “Enantioselective OTUD7B fragment discovery through chemoproteomics screening and high-throughput optimisation” (Communications Chemistry, 2025).

What was measured:
Assay in all cases: log2 ratio of Biotin-Ahx-Ub-VS probe labelling (fragment/DMSO); higher = less target engagement (more negative = stronger competition), active = hit call of the paper (q ≤ 0.05, log2 ratio ≤ -1)
Settings in all cases: compound concentration: 200 uM; treatment time: 3 h
[1] = biological target: USP9X (UniProt Q93008)
How it was run: (§1)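 Fragment (200 µM) or vehicle was incubated for 3 h with triplicate HEK293T lysate samples of 495 µg, which were then treated with Biotin-Ahx-Ub-VS at 0.5 µM final for 1 h. Labelled DUBs were enriched on NeutrAvidin, digested with LysC and trypsin, and analysed by diaPASEF LC-MS/MS. Values are average log2 fragment/vehicle ratios from an unpaired t-test on global-median-normalised Spectronaut label-free quantities, using proteins with ≥2 unique peptides.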

[2] = biological target: UniProt O00487
How it was run: as §1

[3] = biological target: UniProt O00507
How it was run: as §1

[4] = biological target: UniProt P51784
How it was run: as §1

[5] = biological target: T1, UniProt Q5T2D3
T1 sequence (whole entry): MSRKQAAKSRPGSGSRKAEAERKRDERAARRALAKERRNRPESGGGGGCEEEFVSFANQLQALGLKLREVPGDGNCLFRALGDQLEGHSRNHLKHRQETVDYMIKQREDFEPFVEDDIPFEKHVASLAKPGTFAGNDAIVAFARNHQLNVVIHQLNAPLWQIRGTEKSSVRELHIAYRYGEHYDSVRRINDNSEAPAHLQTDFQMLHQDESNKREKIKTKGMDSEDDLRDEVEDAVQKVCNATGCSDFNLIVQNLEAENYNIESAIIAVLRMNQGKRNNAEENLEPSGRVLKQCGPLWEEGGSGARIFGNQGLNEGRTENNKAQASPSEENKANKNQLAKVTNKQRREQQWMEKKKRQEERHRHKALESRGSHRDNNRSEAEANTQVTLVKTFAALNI
How it was run: as §1

[6] = biological target: T2, UniProt Q8TE49
T2 sequence (whole entry): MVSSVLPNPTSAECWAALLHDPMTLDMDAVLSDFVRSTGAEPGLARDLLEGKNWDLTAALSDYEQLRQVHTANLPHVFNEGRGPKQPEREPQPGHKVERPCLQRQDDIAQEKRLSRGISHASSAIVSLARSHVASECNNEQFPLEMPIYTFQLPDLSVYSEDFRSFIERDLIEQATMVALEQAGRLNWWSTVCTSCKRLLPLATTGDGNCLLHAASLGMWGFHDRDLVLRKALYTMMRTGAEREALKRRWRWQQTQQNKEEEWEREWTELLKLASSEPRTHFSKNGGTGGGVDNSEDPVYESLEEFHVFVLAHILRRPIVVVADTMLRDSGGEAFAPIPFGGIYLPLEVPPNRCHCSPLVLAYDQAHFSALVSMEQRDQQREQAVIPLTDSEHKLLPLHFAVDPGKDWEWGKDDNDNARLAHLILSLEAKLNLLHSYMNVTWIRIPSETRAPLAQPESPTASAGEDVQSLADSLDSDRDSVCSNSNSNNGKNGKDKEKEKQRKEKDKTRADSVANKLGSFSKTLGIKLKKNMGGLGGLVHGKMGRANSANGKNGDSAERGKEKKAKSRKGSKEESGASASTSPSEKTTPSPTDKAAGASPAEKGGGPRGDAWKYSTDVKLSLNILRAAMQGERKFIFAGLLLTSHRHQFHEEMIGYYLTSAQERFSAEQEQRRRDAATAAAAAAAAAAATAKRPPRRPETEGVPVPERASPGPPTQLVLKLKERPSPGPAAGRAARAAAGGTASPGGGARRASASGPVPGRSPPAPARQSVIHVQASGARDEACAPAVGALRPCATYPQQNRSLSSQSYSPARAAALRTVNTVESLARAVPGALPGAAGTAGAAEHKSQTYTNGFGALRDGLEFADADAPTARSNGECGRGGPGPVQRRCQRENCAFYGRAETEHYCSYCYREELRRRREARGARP
How it was run: as §1

[7] = biological target: T3, UniProt Q9P2H5
T3 sequence (whole entry): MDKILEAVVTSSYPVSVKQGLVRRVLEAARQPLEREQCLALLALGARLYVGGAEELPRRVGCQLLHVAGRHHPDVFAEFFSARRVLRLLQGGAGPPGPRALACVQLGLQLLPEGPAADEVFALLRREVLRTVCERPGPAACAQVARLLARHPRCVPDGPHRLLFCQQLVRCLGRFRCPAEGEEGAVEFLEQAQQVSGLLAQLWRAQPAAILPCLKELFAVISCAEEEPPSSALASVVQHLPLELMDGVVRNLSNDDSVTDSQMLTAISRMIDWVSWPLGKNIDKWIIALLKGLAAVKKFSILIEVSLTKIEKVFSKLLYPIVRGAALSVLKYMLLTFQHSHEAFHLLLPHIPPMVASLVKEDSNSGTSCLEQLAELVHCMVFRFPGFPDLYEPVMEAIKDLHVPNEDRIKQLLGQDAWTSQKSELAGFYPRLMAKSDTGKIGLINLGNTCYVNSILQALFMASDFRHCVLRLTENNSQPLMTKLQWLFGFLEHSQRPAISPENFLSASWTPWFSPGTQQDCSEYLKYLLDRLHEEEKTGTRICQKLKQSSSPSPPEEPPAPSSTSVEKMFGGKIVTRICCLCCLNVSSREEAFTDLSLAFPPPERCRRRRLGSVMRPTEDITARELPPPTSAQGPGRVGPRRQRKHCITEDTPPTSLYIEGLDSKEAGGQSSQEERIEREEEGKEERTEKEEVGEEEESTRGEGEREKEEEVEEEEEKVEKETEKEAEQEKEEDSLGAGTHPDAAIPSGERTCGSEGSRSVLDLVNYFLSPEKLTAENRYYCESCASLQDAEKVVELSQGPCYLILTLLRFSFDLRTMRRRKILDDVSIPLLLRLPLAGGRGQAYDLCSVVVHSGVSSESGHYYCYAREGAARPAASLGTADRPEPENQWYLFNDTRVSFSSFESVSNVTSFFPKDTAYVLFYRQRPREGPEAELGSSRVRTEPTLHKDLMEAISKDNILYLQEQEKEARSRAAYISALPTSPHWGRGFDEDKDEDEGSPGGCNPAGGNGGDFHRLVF
How it was run: as §1

[8] = biological target: T4, UniProt Q9UGI0
T4 sequence (whole entry): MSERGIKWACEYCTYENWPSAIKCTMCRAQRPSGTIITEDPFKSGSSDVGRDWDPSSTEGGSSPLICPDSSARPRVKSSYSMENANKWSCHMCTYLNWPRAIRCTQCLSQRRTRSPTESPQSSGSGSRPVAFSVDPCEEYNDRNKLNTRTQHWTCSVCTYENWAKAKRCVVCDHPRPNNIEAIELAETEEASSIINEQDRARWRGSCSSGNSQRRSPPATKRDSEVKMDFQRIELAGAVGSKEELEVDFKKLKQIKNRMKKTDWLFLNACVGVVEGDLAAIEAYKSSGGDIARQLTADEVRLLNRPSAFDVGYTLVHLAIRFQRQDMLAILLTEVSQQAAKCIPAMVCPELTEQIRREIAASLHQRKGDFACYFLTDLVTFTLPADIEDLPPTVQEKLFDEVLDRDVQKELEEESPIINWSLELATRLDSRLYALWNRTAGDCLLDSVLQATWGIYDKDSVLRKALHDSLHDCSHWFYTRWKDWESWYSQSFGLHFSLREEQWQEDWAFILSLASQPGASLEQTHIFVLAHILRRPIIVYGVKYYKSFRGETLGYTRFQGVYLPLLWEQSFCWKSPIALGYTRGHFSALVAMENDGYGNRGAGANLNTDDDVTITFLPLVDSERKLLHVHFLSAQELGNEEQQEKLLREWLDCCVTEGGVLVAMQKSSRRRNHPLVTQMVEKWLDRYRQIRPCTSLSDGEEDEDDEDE
How it was run: as §1

[9] = biological target: T5, YOD1 (UniProt Q5VVQ6)
T5 sequence (whole entry): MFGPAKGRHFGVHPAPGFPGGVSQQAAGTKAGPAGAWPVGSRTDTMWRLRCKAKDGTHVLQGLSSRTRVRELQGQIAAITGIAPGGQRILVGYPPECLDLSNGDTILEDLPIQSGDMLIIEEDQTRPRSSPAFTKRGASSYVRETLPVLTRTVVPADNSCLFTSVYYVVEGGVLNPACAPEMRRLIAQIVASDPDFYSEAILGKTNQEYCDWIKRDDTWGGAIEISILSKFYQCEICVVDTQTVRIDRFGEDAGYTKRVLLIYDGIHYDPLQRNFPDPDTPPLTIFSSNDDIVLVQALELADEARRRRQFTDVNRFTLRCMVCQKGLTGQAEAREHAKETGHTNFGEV
How it was run: as §1

Measured: log2 ratio of Biotin-Ahx-Ub-VS probe labelling

Sequence of UniProt O00487 (O00487 whole entry): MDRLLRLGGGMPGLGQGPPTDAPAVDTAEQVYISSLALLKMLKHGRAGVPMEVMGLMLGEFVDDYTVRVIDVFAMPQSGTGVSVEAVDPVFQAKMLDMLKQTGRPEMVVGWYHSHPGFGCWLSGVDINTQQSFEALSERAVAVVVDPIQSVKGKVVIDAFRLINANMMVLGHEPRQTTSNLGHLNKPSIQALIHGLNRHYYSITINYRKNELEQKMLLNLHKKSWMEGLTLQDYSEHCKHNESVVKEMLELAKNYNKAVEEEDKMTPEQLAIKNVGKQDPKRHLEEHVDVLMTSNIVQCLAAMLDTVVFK
Sequence of UniProt O00507 (O00507 whole entry): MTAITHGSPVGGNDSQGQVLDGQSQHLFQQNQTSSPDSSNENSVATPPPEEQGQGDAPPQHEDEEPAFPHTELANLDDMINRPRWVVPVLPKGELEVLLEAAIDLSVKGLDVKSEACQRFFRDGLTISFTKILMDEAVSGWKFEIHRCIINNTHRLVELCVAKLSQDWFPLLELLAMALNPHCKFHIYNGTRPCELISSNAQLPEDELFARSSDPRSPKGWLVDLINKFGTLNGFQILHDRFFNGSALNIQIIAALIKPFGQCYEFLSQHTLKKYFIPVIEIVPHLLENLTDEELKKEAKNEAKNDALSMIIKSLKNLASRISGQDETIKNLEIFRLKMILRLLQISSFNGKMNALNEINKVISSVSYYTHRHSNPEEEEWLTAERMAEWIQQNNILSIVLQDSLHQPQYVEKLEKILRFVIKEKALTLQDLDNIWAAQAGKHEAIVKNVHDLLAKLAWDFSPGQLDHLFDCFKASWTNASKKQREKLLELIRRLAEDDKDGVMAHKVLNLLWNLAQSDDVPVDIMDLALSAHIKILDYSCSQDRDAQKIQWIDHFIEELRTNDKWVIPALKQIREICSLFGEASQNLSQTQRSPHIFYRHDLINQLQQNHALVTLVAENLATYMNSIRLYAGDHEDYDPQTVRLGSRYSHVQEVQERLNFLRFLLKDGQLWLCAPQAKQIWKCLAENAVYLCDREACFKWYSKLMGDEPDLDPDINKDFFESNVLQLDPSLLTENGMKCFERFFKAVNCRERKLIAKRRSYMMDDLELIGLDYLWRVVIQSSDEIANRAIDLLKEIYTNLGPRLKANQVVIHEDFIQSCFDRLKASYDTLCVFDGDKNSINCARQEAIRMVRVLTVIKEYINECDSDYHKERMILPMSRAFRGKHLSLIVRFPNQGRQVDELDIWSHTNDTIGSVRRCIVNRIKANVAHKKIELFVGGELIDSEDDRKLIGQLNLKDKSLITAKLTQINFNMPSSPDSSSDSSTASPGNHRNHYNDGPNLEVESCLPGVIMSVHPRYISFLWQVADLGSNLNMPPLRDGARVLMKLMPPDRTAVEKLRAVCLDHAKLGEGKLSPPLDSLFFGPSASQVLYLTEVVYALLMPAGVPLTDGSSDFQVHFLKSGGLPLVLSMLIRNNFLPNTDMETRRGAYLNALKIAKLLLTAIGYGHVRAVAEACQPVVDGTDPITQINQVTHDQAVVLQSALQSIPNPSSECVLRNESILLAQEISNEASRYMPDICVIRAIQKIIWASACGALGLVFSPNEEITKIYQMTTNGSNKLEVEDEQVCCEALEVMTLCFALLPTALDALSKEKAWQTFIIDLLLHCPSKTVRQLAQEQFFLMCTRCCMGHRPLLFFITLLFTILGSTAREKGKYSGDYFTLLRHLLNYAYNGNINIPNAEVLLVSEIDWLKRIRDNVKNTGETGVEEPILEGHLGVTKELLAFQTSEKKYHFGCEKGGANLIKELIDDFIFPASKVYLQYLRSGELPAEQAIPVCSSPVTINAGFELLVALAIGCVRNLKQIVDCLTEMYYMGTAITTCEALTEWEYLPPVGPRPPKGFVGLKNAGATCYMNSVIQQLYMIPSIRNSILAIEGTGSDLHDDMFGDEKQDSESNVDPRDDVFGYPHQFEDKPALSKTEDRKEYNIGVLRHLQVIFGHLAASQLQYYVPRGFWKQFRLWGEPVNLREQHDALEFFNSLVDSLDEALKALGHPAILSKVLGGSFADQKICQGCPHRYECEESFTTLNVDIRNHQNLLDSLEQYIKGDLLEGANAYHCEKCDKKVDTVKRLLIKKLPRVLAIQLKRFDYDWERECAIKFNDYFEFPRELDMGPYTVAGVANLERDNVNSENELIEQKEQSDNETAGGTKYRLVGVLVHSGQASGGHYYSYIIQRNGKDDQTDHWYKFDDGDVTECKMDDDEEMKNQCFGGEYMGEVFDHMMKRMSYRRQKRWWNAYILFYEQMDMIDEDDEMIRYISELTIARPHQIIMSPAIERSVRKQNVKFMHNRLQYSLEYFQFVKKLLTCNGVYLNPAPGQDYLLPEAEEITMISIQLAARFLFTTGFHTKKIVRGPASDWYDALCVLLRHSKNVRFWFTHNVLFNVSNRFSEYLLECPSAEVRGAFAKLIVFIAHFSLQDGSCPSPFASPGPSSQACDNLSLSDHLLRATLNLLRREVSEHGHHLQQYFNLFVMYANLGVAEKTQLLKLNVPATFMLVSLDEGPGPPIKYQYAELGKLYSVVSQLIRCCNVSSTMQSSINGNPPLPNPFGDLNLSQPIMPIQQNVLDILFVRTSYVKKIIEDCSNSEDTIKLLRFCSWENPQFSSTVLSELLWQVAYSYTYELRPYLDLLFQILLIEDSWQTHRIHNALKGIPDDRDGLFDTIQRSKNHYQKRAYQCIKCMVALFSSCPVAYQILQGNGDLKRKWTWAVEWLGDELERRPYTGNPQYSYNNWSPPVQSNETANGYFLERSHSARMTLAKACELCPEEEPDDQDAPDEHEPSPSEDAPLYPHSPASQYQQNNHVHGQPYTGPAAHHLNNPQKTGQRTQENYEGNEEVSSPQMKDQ
Sequence of UniProt P51784 (P51784 whole entry): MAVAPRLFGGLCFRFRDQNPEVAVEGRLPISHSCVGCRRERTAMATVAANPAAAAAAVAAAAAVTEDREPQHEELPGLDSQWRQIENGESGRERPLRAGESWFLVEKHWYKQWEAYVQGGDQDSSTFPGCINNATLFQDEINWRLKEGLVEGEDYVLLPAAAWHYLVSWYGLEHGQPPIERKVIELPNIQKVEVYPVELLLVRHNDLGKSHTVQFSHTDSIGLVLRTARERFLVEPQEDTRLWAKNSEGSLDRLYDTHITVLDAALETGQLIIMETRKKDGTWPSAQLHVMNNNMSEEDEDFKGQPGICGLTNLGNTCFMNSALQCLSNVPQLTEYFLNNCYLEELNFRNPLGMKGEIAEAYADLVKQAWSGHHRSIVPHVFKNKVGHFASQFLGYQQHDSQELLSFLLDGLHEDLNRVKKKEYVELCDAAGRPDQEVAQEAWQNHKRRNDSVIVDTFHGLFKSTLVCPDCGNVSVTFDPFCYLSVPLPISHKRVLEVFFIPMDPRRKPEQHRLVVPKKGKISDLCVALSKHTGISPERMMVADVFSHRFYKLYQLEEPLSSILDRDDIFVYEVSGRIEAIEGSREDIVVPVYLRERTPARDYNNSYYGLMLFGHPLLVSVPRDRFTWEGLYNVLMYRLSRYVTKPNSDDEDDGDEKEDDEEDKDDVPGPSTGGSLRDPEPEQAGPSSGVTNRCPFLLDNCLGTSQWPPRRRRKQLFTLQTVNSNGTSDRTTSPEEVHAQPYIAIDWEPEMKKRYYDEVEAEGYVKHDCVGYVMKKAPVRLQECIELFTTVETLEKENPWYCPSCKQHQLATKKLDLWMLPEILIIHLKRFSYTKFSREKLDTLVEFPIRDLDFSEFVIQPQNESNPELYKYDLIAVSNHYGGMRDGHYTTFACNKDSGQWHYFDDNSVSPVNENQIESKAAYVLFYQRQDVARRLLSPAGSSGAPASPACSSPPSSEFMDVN

CN(C)S(=O)(=O)c1ccccc1CNC(=O)CCl
inactive: [1] -0.0424 | [2] 0.0834 | [3] -0.154 | [4] 0.0361 | [5] -0.255 | [6] -0.178 | [7] -0.0151 | [8] -0.47 | [9] 0.0246
